Inconclusive results are not listed. The source made the active and inactive calls. The call rests on the fitted dose curve; in most records, active means well fitted inhibition curve with a large enough effect; inconclusive means small, poorly fitted or top-dose-only effect, or effect the other way; inactive means no such curve, though single readings can be large or run the other way.
Experiment: Confirmation Concentration-Response Assay for lipid storage modulators: for probe SAR
Method in brief: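 Laser-scanning cytometry read BODIPY 493/503 lipid-droplet intensity and its ratio to CellTracker Red cell signal. Beforehand, 5,000 cells/well were exposed 18–24 h at 24 °C to test compound with oleic acid (1 µL, 400 µM). 20 µM Triacsin C defined full inhibition.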

Structure (SMILES) | Potency
CCOc1ccc(CCNC(=O)c2cc3c(s2)CCC3)cc1OCC | 560 nM (active)
COc1ccc(CCNC(=O)c2cc3sc(C)cc3n2C)cc1OC | 2810 nM (active)
CC(C)(C)OC(=O)NC1CCCc2c1cnn2-c1ccc(F)cc1F (stereo not drawn) | 888 nM (active)
CCOc1ccc(CCNC(=O)c2cc3sccc3n2Cc2ccccc2)cc1OCC | 35.3 nM (active)
CN(C)CC(=O)NC1CCCc2c1cnn2-c1ccc(F)cc1F (stereo not drawn) | inactive
COc1ccc(CCNC(=O)c2cc3sccc3n2Cc2ccccc2)cc1OC | 315 nM (active)
O=C(NC1CCCc2c1cnn2-c1ccc(F)cc1F)C1CCCCC1 (stereo not drawn) | 4990 nM (active)
O=C(NC1CCCc2c1cnn2-c1ccc(F)cc1F)C1CCCCN1 (stereo not drawn) | inactive
Cc1ccc(-c2cnc(SCC(=O)Nc3nccs3)n2Cc2ccco2)cc1 | inactive
O=C(NC1CCCc2c1cnn2-c1ccc(F)cc1F)c1ccn[nH]1 (stereo not drawn) | 2810 nM (active)
O=C(NC1CCCc2c1cnn2-c1ccccc1F)c1ccc2ncccc2c1 (stereo not drawn) | 2230 nM (active)
O=C(N[C@H]1CCCc2c1cnn2-c1ccc(F)cc1F)c1ccccn1 | 7910 nM (active)
O=C(NCCc1ccc(O)c(O)c1)c1cc2sccc2n1Cc1ccccc1 | inactive
Cc1ccc(-n2ncc3c2CCCC3NC(=O)c2c(F)cccc2F)cc1C (stereo not drawn) | 158 nM (active)
O=C(NC1CCCc2c1cnn2-c1cc(F)cc(F)c1)c1cccc2nccnc12 (stereo not drawn) | 3450 nM (active)
CCOc1ccc(CCNC(=O)c2cc3sccc3n2Cc2ccc(-n3cncn3)cc2)cc1OCC | 177 nM (active)
CCOc1ccc(CCNC(=O)Cc2ccccc2)cc1OCC | inactive
O=C(NC1CCCc2c1cnn2-c1ccc(F)cc1F)c1ccccc1 (stereo not drawn) | 56 nM (active)
COc1ccc(CCNC(=O)c2cc3sccc3n2Cc2ccc(F)cc2)cc1OC | 499 nM (active)
O=C(NC1CCCc2c1cnn2-c1ccc(F)cc1F)C1CC1 (stereo not drawn) | 1580 nM (active)
COc1ccc(-c2csc(NC(=O)CSc3nnc(Nc4ccccc4)s3)n2)cc1 | 628 nM (active)
Cc1cccc(Nc2nnc(SCC(=O)Nc3nc(-c4ccc(F)cc4)cs3)s2)c1 | 628 nM (active)
Cc1cc(SCc2sc(-c3ccc(C(F)(F)F)cc3)nc2C)ccc1OCC(=O)O | inactive
